The values that follow come from PubChem BioAssay (EPA / NIEHS).

The structures appear in SMILES notation. Several values for one entry are separate records, joined by “and”; a condition that tells them apart may be missing. Identical values can stand only once. Inconclusive results are not listed. Activity calls are given as the source filed them. The calls were made as follows: active = hit-call score of the fitted dose curve at least 0.9, where 1 is the maximum; inconclusive = response in the unintended direction; inactive = score below 0.9.

As a reminder, the AC50 is the midpoint of the concentration-response curve, whichever way the signal moves.

The nature of this experiment: ACEA_ER_AUC_viability: ACEA Biosciences xCELLigence Real-Time Cell Analysis on Estrogen Receptor Agonism for Viability (AID 2283782).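 Also: hit means loss of impedance signal meaning reduced cell growth or viability.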 In outline:
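Read-out: real-time electrical impedance (RT-CES) area under curve, loss of signal taken as reduced viability, normalized to DMSO baseline. T-47D cells, charcoal-stripped serum medium, compounds up to 100 uM final, continuous exposure, 80 h.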
As to `O=C(O)c1cccnc1`, the compound was called inactive.
The same measure, in the same setting: for `CCC(C)N(C)C(=O)c1cc2ccccc2c(-c2ccccc2Cl)n1` (stereo not drawn) the value was “inactive”.
Same read-out and setting: for `O=Cc1ccccc1C=O` the value was “inactive”.
On to `Cc1ccc(-c2cc(C(F)(F)F)nn2-c2ccc(S(N)(=O)=O)cc2)cc1`, for which the AC50 is 90.7 µM (active).
As to `CCCCCCCCCCCCCCCCO`, the compound was called inactive.
`CN(C)CCCN1c2ccccc2Sc2ccc(Cl)cc21`: the AC50 is 13.1 µM (active).
As to `Nc1nc(=S)c2[nH]cnc2[nH]1`, the AC50 is 0.237 µM (active).
Still for that read-out and setting: then `CSc1ccc(Oc2ccc(S(N)(=O)=O)cc2CN(C)C)cc1C`, with 50 µM (active).
On the same count and under the same terms, for `S=c1[nH]c2ccccc2s1` the value was 91.9 µM (active).
The same measure, in the same setting: then `Cc1c(C)c2c(c(C)c1O)CCC(C)(COc1ccc(CC3SC(=O)NC3=O)cc1)O2` (stereo not drawn), with 82.9 µM (active).
On to `CC(=O)CC(c1ccccc1)c1c(O)c2ccccc2oc1=O` (stereo not drawn), for which the outcome was inactive.
For the compound `O=C1OC(c2ccc(O)cc2)(c2ccc(O)cc2)c2ccccc21`, the AC50 was 92 µM (active).
As for `CCN(CC)CCOc1ccc(C(=C(Cl)c2ccccc2)c2ccccc2)cc1`, the half-maximal activity concentration (AC50) is 6.6 µM (active) and 7.32 µM (active) and 11.2 µM (active).
For the compound `CC(N)=O`, the outcome was inactive.
`Cc1cc(SC2=C(O)C[C@@](CCc3ccc(N)cc3)(C(C)C)OC2=O)c(C(C)(C)C)cc1CO`: the call was inactive.
`COC(=O)[C@H]1[C@H]2C[C@@H]3c4[nH]c5cc(OC)ccc5c4CCN3C[C@H]2C[C@@H](OC(=O)c2cc(OC)c(OC)c(OC)c2)[C@@H]1OC`: the AC50 was 60.5 µM (active).
For `CC1=C(C)S(=O)(=O)CCS1(=O)=O`, the call was inactive.
On the same count and under the same terms, then `N[C@@H](Cc1c[nH]c2ccccc12)C(=O)O`, with “inactive”.
